This passage reports inhibition results from PubChem BioAssay.

Values without a mark were called inactive. The rule behind the calls is not given here.

In the test the target is Pantothenate synthetase (Mycobacterium tuberculosis (strain ATCC 25618 / H37Rv)) (UniProt P9WIL5). The test can be described thus: Recombinant Mtb pantothenate synthetase (PanC) inhibitors, coupled enzyme, confirmatory (AID 375).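 Note: 0% = full reaction with vehicle and 100% = no enzyme background.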 The settings on record: coupled enzyme assay; at 10 µM, hits give high values.
Sequence of Pantothenate synthetase (Mycobacterium tuberculosis (strain ATCC 25618 / H37Rv)) (P9WIL5 whole entry, looked up): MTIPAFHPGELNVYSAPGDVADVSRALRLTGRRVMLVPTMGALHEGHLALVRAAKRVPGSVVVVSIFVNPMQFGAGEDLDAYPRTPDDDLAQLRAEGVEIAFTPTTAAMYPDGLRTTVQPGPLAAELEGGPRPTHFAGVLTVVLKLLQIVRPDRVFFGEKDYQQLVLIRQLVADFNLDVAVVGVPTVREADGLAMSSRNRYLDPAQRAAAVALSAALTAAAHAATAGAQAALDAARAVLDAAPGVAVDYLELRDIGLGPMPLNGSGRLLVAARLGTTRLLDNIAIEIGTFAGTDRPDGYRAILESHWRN
Broadly, the inhibition is the change of the read-out against control, counted positive when it falls. Turning to `CCSc1nc2c(c(=O)n1CC)SC(C)C2` (centres undefined), the inhibition was 0%.

Turning to `COc1ccc(CCNS(=O)(=O)c2ccc3c(c2)OCCO3)cc1`, the inhibition is 0%.

Take `O=C1c2oc3ccccc3c(=O)c2C(c2ccccn2)N1Cc1ccccc1` (centres undefined): the inhibition is 13%.

`Cc1noc(C)c1S(=O)(=O)N1CCC(C(=O)Nc2ccccn2)CC1`: the inhibition was 4%.

Consider `Cc1nc2c(-c3ccccc3)c(C)nn2c(C)c1CCC(=O)O`, for which the inhibition was 0%.

For the compound `CC(=O)N1CCc2cc(S(=O)(=O)NC(C(=O)NCc3ccccc3)C(C)C)ccc21` (centres undefined), the inhibition is 3%.

With `CCN(C1CCCCC1)S(=O)(=O)c1ccc(S(=O)(=O)N2CCN(CCC#N)CC2)cc1`, the inhibition is 0%.

As for `CCCCN(CCCC)CCn1cnc2c([nH]c3ccc(OC)cc32)c1=O`, the inhibition was 4%.

Take `COCCNC(=O)c1cc2c(-c3ccccc3F)nn(C)c2s1`: the inhibition is 8%.

In the case of `COC(=O)CSC1=C(C#N)C(c2ccccc2)CC(=O)N1` (centres undefined), the inhibition is 0%.

On to `Cc1ccc(-c2nc(N)n(C(=O)c3cccnc3)n2)cc1`, for which the inhibition is 0%.

As for `CN(c1cccc(NS(=O)(=O)c2cccs2)c1)S(C)(=O)=O`, the inhibition is 0%.

Turning to `Cc1ccccc1N(CC(=O)NCC1CCCO1)C(=O)C1(C)CC(=O)N=C2C=CC=CN21` (centres undefined), the inhibition is 0%.

As to `COC(=O)c1cn(C(=O)c2ccc(Br)o2)c2ccccc12`, the inhibition was 0%.

With `Cc1cccc(NC(=O)CSc2nnc(-c3ccccc3C)o2)c1`, the inhibition is 0%.

For `c1ccc(Cn2nnc3c(N4CCC5(CC4)OCCO5)ncnc32)cc1`, the inhibition is 0%.

As for `COc1cc(C(=O)NCCc2ccc3c(c2)OCCO3)ccc1OCC(=O)N1CCOCC1`, the inhibition was 2%.

For the compound `O=C(O)c1ccc(-c2ccc(O)c(F)c2)cc1`, the inhibition was 1%.

Regarding `CCOCCCNC(=O)C1CCN(S(=O)(=O)N(CC(C)C)CC(C)C)CC1`, the inhibition is 0%.

In the case of `Cc1cccc(OCC(=O)Nc2cc(C)ccc2O)c1`, the inhibition is 0%.

Take `CCOc1ccc(C(=O)N2CCN(c3ccccc3)CC2)cc1OCC`: the inhibition is 1%.

Consider `Cc1cccc(-n2ncc3c(N4CCC5(CC4)OCCO5)ncnc32)c1`, for which the inhibition was 7%.

In the case of `CCCc1cc(=O)[nH]c(SCc2ccccc2)n1`, the inhibition was 0%.

Consider `COc1cc(OC)cc(-n2nnnc2SCC(=O)N2CCCC2)c1`, for which the inhibition was 0%.

Consider `N#CC1=C(SCC(=O)NC2CCCCC2)NC(=O)CC1c1ccco1` (centres undefined), for which the inhibition is 8%.

With `Cn1ncc2c(Nc3ccccc3Br)ncnc21`, the inhibition is 0%.

Regarding `CN(CCO)CC(O)Cn1cnc2c1c(=O)n(C)c(=O)n2C` (centres undefined) (tested in a mixture with another compound), the inhibition is 0%.

For `CCN(CC)CCCN1C(=O)C(=O)/C(=C(/O)c2ccccc2)C1c1ccccn1` (centres undefined), the inhibition was 0%.

As for `CSc1nc2c(ccc3ccccc32)o1`, the inhibition was 2%.

For `CCc1ccc(NC(=O)c2cccnc2)cc1`, the inhibition is 16%.

With `O=C(NCc1ccco1)c1cccc(S(=O)(=O)N2CCCCC2)c1`, the inhibition is 0%.

Regarding `Cc1ccc(S(=O)(=O)N2CCN(C(=O)N3CCOCC3)C2C)cc1` (centres undefined), the inhibition was 0%.

Turning to `CCOC(=O)c1cnc(C(C)(C)C)[nH]c1=O`, the inhibition was 10%.

Turning to `CC[C@]1(O)CC2CN(CCc3c([nH]c4ccccc34)[C@@](C(=O)OC)(c3cc4c(cc3OC)N(C=O)[C@H]3[C@@](O)(C(=O)OC)[C@H](OC(C)=O)[C@]5(CC)C=CCN6CC[C@]43[C@@H]65)C2)C1` (some centres undefined), the inhibition was 1%.

With `CCOC(=O)CSC1=C(C#N)C(c2ccc(C)cc2)C(C(=O)OC)C(=O)N1` (centres undefined), the inhibition was 0%.

Take `Cc1ccc(C)c(N2CCN(C(=O)C3CCN(S(=O)(=O)c4c(C)noc4C)CC3)CC2)c1`: the inhibition is 4%.

As to `CCOC(=O)c1ccc(NC(=O)CCc2nc(-c3ccc(C)cc3)no2)cc1`, the inhibition was 0%.

`Cc1ccc(-c2ccc(/C=N/n3cnnc3)o2)cc1Cl`: the inhibition was 11%.

For the compound `O=C(NCCCN1CCCC1=O)c1ccc2c(=O)n(Cc3ccco3)c(=S)[nH]c2c1`, the inhibition is 0%.
